Only a selection was taken, and hits are over-represented in it overall.
ST2 IL33 inh – inhibitors of human ST2 (IL1RL1) binding to IL-33 | Q01638 | AlphaLISA ST2-Fc/biotin-IL-33 interaction, 1 h | AID 1259354 | inhibition, % for hits at 17 µM | 78,000 tested, 2.3% active; in the data active = inhibition above about 30%
An asterisk follows results filed as active; ! = a repeat was not active.

Screening COc1cccc(-c2nnnn2[C@H]2CO[C@H]3[C@@H]2OC[C@@H]3NC(=O)c2ccc(C(F)(F)F)cc2)c1 returned ST2 IL33 inh inactive.
For COC(=O)c1c(C)oc2ccc(NS(=O)(=O)c3ccc(F)cc3)cc12 the results were ST2 IL33 inh inactive.
COc1ccc(CN2C[C@H](O)C[C@H]2c2nc(CS(=O)(=O)c3ccc(C)cc3)no2)cc1 was read as ST2 IL33 inh inactive.
Screening O=C(Nc1ccccc1[N+](=O)[O-])C1=NN=CC1[N+](=O)[O-] (configuration not stated) returned ST2 IL33 inh inactive.
Cc1nc2c(ccc3nc(NC(=O)c4ccc5c(c4)OCCO5)sc32)s1 was read as ST2 IL33 inh inactive.
Screening COc1ccccc1-c1ncnn1-c1sc2c(c1C#N)CCCCC2 returned ST2 IL33 inh 48%*.
Screening COc1ccccc1N1CCN([C@@H]2[C@H](O)[C@H](CO)O[C@@H]2CNS(=O)(=O)c2ccc(C)cc2)CC1 returned ST2 IL33 inh 73%*.
For Cc1ccc(NC(=O)Nc2cccc(Cl)c2)nc1 the results were ST2 IL33 inh inactive.
`CCSc1nc2c(c(=O)n1-c1ccccc1OC)SCC2` gave ST2 IL33 inh inactive.
Screening COCCNc1ncnc2c1cnn2-c1ccc(C)cc1C returned ST2 IL33 inh inactive.
Cc1ccc2nc(N=C(N)NC(=O)Cc3ccc(Cl)cc3)nc(C)c2c1 was read as ST2 IL33 inh 30%*.
Screening Cc1cccn2c(CNC3CCC4(CCNCC4)CC3)cnc12 returned ST2 IL33 inh inactive.
NC(N)=NC(N)=Nc1ccc(Oc2ccccc2)cc1 was read as ST2 IL33 inh inactive.
For COc1cc(/C=C2\SC(N3CCCCC3)=NC2=O)cc(OC)c1OC the results were ST2 IL33 inh inactive.
`Cc1nc2sc(C(c3ccc(Cl)cc3)N3CCC(C(N)=O)CC3)c(O)n2n1` (configuration not stated) gave ST2 IL33 inh inactive.
`O=C(Cn1cnc2c(cnn2-c2ccccc2)c1=O)Nc1ccc(F)cc1` gave ST2 IL33 inh inactive.
FC(F)(F)c1cccc(-c2ncnn2-c2ccc(Br)nc2)c1 was read as ST2 IL33 inh inactive.
`COC(=O)[C@@H]1Cc2ncn(Cc3ccc(Cl)cc3)c2CN1Cc1ccc(CO)o1` gave ST2 IL33 inh inactive.
For COc1ccc(C(=O)NCc2nc3cccnc3n2Cc2ccc(C)cc2)cc1 the results were ST2 IL33 inh inactive.
FC(F)(F)c1ccc(CN2CC[C@H](c3nnc(Cc4ccccc4)o3)C2)cc1 was read as ST2 IL33 inh inactive.
COc1cc(/C=C2/C(=O)N(c3ccc(Cl)c(Cl)c3)N=C2C)ccc1OCC#N was read as ST2 IL33 inh inactive.
Screening CCSc1sc(SC#N)cc1SC#N returned ST2 IL33 inh 47%*.
For COc1cc(C2Nc3ccccc3NC3=C2C(=O)CC(c2ccc(C)cc2)C3)cc(Cl)c1O (configuration not stated) the results were ST2 IL33 inh inactive.
COc1cccc(/C=C2/C(=O)NN(c3ccccc3)C2=O)c1OC was read as ST2 IL33 inh inactive.
Screening O=C(CN1C(=O)/C(=C\c2ccc(Cl)cc2)Sc2ccccc21)N1CCCCC1 returned ST2 IL33 inh 41%*.
`CC1CCCCC1NC(=O)c1ccc2c(c1)ncn2C1CCCC1` (configuration not stated) gave ST2 IL33 inh inactive.
COc1cc(-c2oc(-c3ccc(O)c(OC)c3)c(C)c2C)ccc1O was read as ST2 IL33 inh inactive.
Screening Cc1cccc(C(=O)Nc2ccc(NC(=O)c3ccc(C)c([N+](=O)[O-])c3)cc2)c1 returned ST2 IL33 inh 32%*.
For Cc1ccc2cc3cc(C(=O)NC(C)C)sc3nc2c1 the results were ST2 IL33 inh inactive.
For COc1ccc([C@@H]2C(C#N)=C(N)S[C@H]2C(=O)c2ccccc2)cc1 the results were ST2 IL33 inh inactive.
Screening CCCCOc1ccc(C(=O)Nc2ccccc2Br)cc1 returned ST2 IL33 inh inactive.
Screening COC(=O)C1C(=O)C2=C(CC1C)NC(C)=C(C(=O)OC1CCCCCC1)C2c1ccc(C)o1 (configuration not stated) returned ST2 IL33 inh inactive.
Screening CSC(N)=NS(=O)(=O)c1ccc(C)cc1 returned ST2 IL33 inh inactive.
Screening Oc1oc(-c2ccc(Cl)cc2)nc1C=Nc1ccccc1Cl returned ST2 IL33 inh inactive.
Screening CC(=O)N(C1=C(N2CCCCC2)C(=O)c2ccccc2C1=O)c1cccc(Cl)c1 returned ST2 IL33 inh 61%*.
Screening O=C(Nc1ccccc1F)c1ccc([N+](=O)[O-])cc1 returned ST2 IL33 inh inactive.
